Consider eight compounds from PubChem BioAssay (NCI).

SMILES strings stand for the structures. Several values for one entry are separate records, joined by “and”; a condition that tells them apart may be missing. Identical values can stand only once. The panel holds about 79,000 compounds, 15% with a hit somewhere; the sample as a whole holds those more often. A structure can be active in one record and inactive in another. Activity calls are given as the source filed them. No stated cut-off is given here; in the data, active means growth inhibition above about 70%; inactive means the rest.

The nature of assay [1]: NCI Yeast Anticancer Drug Screen. Data for the rad50 strain (AID 155).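 Further: 0% = growth of vehicle-only cultures of the same strain.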 The conditions noted are these: S. cerevisiae rad50 strain growth inhibition, stronger effect = higher value. In outline:
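Compounds were tested on a yeast strain with an engineered DNA damage repair alteration; the reported value is growth inhibition normalised to vehicle treatment.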

Assay [2] is described as follows: NCI Yeast Anticancer Drug Screen. Data for the mec2-1 strain (AID 157). To be noted: S. cerevisiae mec2-1 strain, stronger effect = higher value. Summed up:
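Compounds were applied to mec2-1 yeast cells. Their growth was then compared with that of vehicle-treated cultures to give growth inhibition.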

Assay [3] in a line: NCI Yeast Anticancer Drug Screen. Data for the cln2 rad14 strain (AID 165).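 Further: 0% = growth equal to vehicle treated cultures.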 To be noted: S. cerevisiae cln2 rad14 strain, stronger effect = higher value. Summed up:
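Strain: cln2 rad14 yeast, altered in cell cycle control and DNA damage repair. Read-out: growth inhibition vs vehicle.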

A short description of assay [4]: NCI Yeast Anticancer Drug Screen. Data for the bub3 strain (AID 167). The conditions noted are these: S. cerevisiae bub3 mutant strain, stronger effect = higher value. Summed up:
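Growth of a checkpoint-deficient yeast mutant is measured after compound exposure. Values represent inhibition relative to vehicle.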

The nature of assay [5]: NCI Yeast Anticancer Drug Screen. Data for the mlh1 rad18 strain (AID 175). To be noted: S. cerevisiae mlh1 rad18 strain growth inhibition, stronger effect = higher value. In outline:
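A repair-deficient yeast strain is exposed to test compound, and growth is scored relative to vehicle-treated controls.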

Assay [6] is described as follows: NCI Yeast Anticancer Drug Screen. Data for the sgs1 mgt1 strain (AID 161).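 Further: 0% = growth of cultures given vehicle only.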 The conditions noted are these: S. cerevisiae sgs1 mgt1 strain, stronger effect = higher value. Summed up: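 Compounds are added to genetically altered yeast, and growth is compared with cultures given vehicle alone to give percent inhibition.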
[7] abbreviates: at 5.0 µM (retest, dose inferred, filed as 0.5).
Where [8] appears, read: at 50.0 µM (retest, dose inferred, filed as 5.0).

For `Cc1ccc(S(=O)(=O)SC/C=C\CSS(=O)(=O)c2ccc(C)cc2)cc1`, the growth inhibition in assay [1] (setting [7]) was 4% (inactive) and 51% (inactive); in assay [1] (setting [8]) it was 97% (active) and 95% (active); in assay [1] (at 50.0 µM) it was 93.3% (active) and 74.7% (active); in assay [2] (setting [7]) it was 14% (inactive) and -2% (inactive); in assay [2] (setting [8]) it was 97% (active); in assay [2] (at 50.0 µM), 97% (active) and 5.65% (inactive). Also, the growth inhibition in assay [3] (setting [7]) was 3% (inactive) and 12% (inactive); in assay [3] (setting [8]), 94% (active); in assay [3] (at 50.0 µM), 88.6% (active) and 22.6% (inactive); in assay [4] (setting [7]), 12% (inactive) and 17% (inactive); in assay [4] (setting [8]) it was 99% (active) and 98% (active); in assay [4] (at 50.0 µM), 96.5% (active) and -3.05% (inactive). Further, the growth inhibition was 2% (inactive) and 53% (inactive) in assay [5] (setting [7]); 98% (active) and 95% (active) in assay [5] (setting [8]); 95.9% (active) and 41.2% (inactive) in assay [5] (at 50.0 µM).

For the compound `OC(C/C=C/c1ccccc1)(c1ccccc1)c1ccccc1`, the growth inhibition in assay [1] (setting [7]) is 3% (inactive); in assay [1] (setting [8]) it was 39% (inactive); in assay [1] (at 50.0 µM), 97% (active) and 97.5% (active); in assay [2] (setting [7]), -1% (inactive); in assay [2] (setting [8]), 48% (inactive); in assay [2] (at 50.0 µM) it was 98.7% (active). Also, the growth inhibition in assay [3] (setting [7]) is 7% (inactive); in assay [3] (setting [8]) it was 55% (inactive); in assay [3] (at 50.0 µM) it was 96.9% (active) and 98.2% (active); in assay [4] (setting [7]) it was 29% (inactive); in assay [4] (setting [8]) it was 83% (active); in assay [4] (at 50.0 µM), 96.8% (active) and 97.7% (active). The growth inhibition is -2% (inactive) in assay [5] (setting [7]); 61% (inactive) in assay [5] (setting [8]); 97.4% (active) and 98.2% (active) in assay [5] (at 50.0 µM).

For `Nc1ccc2c(n1)NCC/C2=N\Nc1ccccc1`, the growth inhibition in assay [1] (setting [7]) was 1% (inactive); in assay [1] (setting [8]) it was 72% (active); in assay [1] (at 50.0 µM), 90.5% (active); in assay [2] (setting [7]), -2% (inactive); in assay [2] (setting [8]) it was 60% (inactive); in assay [2] (at 50.0 µM), 78.3% (active). The growth inhibition is -2% (inactive) in assay [3] (setting [7]); 23% (inactive) in assay [3] (setting [8]); 60.9% (inactive) in assay [3] (at 50.0 µM); -5% (inactive) in assay [4] (setting [7]); 91% (active) in assay [4] (setting [8]); 87.8% (active) in assay [4] (at 50.0 µM). The growth inhibition was 0% (inactive) in assay [5] (setting [7]), 92% (active) in assay [5] (setting [8]) and 98% (active) in assay [5] (at 50.0 µM).

As for `CC(C)OC(=S)SSC(=S)OC(C)C`, the growth inhibition in assay [1] (setting [7]) is 5% (inactive) and 11% (inactive); in assay [1] (setting [8]) it was 99% (active) and 98% (active); in assay [1] (at 50.0 µM), 99.4% (active); in assay [2] (setting [7]), 4% (inactive) and 0% (inactive); in assay [2] (setting [8]), 100% (active) and 98% (active); in assay [2] (at 50.0 µM) it was 99.5% (active). The growth inhibition in assay [6] (setting [7]) was 1% (inactive) and 9% (inactive); in assay [6] (setting [8]), 99% (active) and 100% (active); in assay [6] (at 50.0 µM) it was 99.3% (active); in assay [4] (setting [7]), 7% (inactive) and 2% (inactive); in assay [4] (setting [8]), 99% (active) and 100% (active); in assay [4] (at 50.0 µM), 99% (active). Moreover, the growth inhibition in assay [5] (setting [7]) was -1% (inactive) and 18% (inactive); in assay [5] (setting [8]) it was 99% (active) and 94% (active); in assay [5] (at 50.0 µM) it was 98.3% (active).

As for `CCCCCCCCCCCC[N+](C)(C)Cc1ccccc1`, the growth inhibition was 58% (inactive) and 95% (active) in assay [1] (setting [7]); 99% (active) and 98% (active) in assay [1] (setting [8]); 85.7% (active) and 97.7% (active) in assay [1] (at 50.0 µM); 75% (active) and 93% (active) in assay [2] (setting [7]); 100% (active) and 98% (active) in assay [2] (setting [8]); 99.8% (active) and 98.3% (active) in assay [2] (at 50.0 µM). The growth inhibition in assay [6] (setting [7]) was 91% (active) and 99% (active); in assay [6] (setting [8]) it was 100% (active) and 98% (active); in assay [6] (at 50.0 µM) it was 98% (active) and 99.4% (active); in assay [4] (setting [7]), 57% (inactive) and 92% (active); in assay [4] (setting [8]) it was 100% (active) and 98% (active); in assay [4] (at 50.0 µM), 99.5% (active) and 99.3% (active). In addition, the growth inhibition in assay [5] (setting [7]) is 81% (active) and 96% (active); in assay [5] (setting [8]) it was 99% (active) and 98% (active); in assay [5] (at 50.0 µM) it was 99.7% (active) and 98.5% (active).

Take `Nc1nc(Cl)cc(NCCCCCCCCCCNc2cc(Cl)nc(N)n2)n1`: the growth inhibition in assay [1] (setting [7]) was -4% (inactive); in assay [1] (setting [8]) it was 96% (active); in assay [1] (at 50.0 µM), 28.9% (inactive); in assay [2] (setting [7]), 3% (inactive); in assay [2] (setting [8]) it was 100% (active); in assay [2] (at 50.0 µM) it was 19.1% (inactive). Also, the growth inhibition in assay [3] (setting [7]) was 10% (inactive); in assay [3] (setting [8]) it was 99% (active); in assay [3] (at 50.0 µM) it was 52.1% (inactive); in assay [4] (setting [7]), -7% (inactive); in assay [4] (setting [8]) it was 99% (active); in assay [4] (at 50.0 µM), 18.8% (inactive). Also, the growth inhibition in assay [5] (setting [7]) was 14% (inactive); in assay [5] (setting [8]), 99% (active); in assay [5] (at 50.0 µM), 33% (inactive).

Turning to `O=C1OC(c2cccnc2)OC(c2ccccc2)=C1C(=O)c1ccccc1` (stereo not given), the growth inhibition in assay [1] (setting [7]) is 5% (inactive); in assay [1] (setting [8]), 99% (active); in assay [1] (at 50.0 µM) it was 99.4% (active); in assay [2] (setting [7]), 23% (inactive); in assay [2] (setting [8]), 99% (active); in assay [2] (at 50.0 µM), 99.5% (active). Besides, the growth inhibition in assay [3] (setting [7]) was 12% (inactive); in assay [3] (setting [8]), 99% (active); in assay [3] (at 50.0 µM) it was 98.7% (active); in assay [4] (setting [7]), -4% (inactive); in assay [4] (setting [8]), 99% (active); in assay [4] (at 50.0 µM) it was 98.8% (active). Further, the growth inhibition was 33% (inactive) in assay [5] (setting [7]), 99% (active) in assay [5] (setting [8]) and 99.2% (active) in assay [5] (at 50.0 µM).

`Nc1c2ccccc2nc2ccccc12`: the growth inhibition was 51% (inactive) and 41% (inactive) in assay [1] (setting [7]); 92% (active) and 90% (active) in assay [1] (setting [8]); 94.5% (active) and 92.5% (active) in assay [1] (at 50.0 µM); 18% (inactive) and 19% (inactive) in assay [2] (setting [7]); 66% (inactive) and 70% (active) in assay [2] (setting [8]); 60.8% (inactive) and 60.3% (inactive) in assay [2] (at 50.0 µM). Also, the growth inhibition in assay [3] (setting [7]) is 25% (inactive); in assay [3] (setting [8]), 51% (inactive) and 65% (inactive); in assay [3] (at 50.0 µM), 54.5% (inactive) and 79% (active); in assay [4] (setting [7]), 5% (inactive) and -1% (inactive); in assay [4] (setting [8]), 79% (active) and 73% (active); in assay [4] (at 50.0 µM) it was 63.6% (inactive) and 75.5% (active). The growth inhibition in assay [5] (setting [7]) was 21% (inactive) and 25% (inactive); in assay [5] (setting [8]) it was 86% (active); in assay [5] (at 50.0 µM), 90.6% (active) and 88.5% (active).
